From PubChem BioAssay (Tox21)
Inconclusive results are not listed. Calls of active or inactive are those of the source. Unless noted, calls follow the shape of the full dose curve.

Assays:
[1] = Nuclear factor erythroid 2-related factor 2/antioxidant responsive element (Nrf2/ARE) small molecule agonists: qHTS cell viability counter screen in human keratinocytes (AID 1919968; active = well fitted curve in the direction sought with a large enough effect in the repeat runs; an effect the other way counts as inactive or inconclusive; also: nearly all actives have a fitted effect of over 55% in size; also: potency is read from the fitted curve at half-maximal effect)
Outline: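 KeratinoSens HaCaT cells, 1,500/well, preincubated 5 h, then exposed to compounds in DMSO for 23 h at 37 C/5% CO2. Viability read as CellTiter-Fluor fluorescence after 1 h, in the same wells as the ARE-luciferase read.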

[2] = molecular target: Gonadotropin-releasing hormone receptor (Homo sapiens) (UniProt P30968); test: Human gonadotropin-releasing hormone receptor (GnRHR) small molecule agonists, calcium flux assay in GnRHR-HEK293 cells (AID 1920063); also: nearly all actives have a fitted effect of over 35% in size
Outline: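 HEK293 cells stably expressing human GnRHR were dye-loaded for 1 h at 37 C. Compound was added in agonist mode and fluorescence (Ex/Em 480/540) recorded kinetically for 3 min. Fifteen concentrations, triplicates.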

[3] = molecular target: KiSS-1 receptor (Homo sapiens) (UniProt Q969F8); test: Human kisspeptin (KISS1R) small molecule agonists, calcium flux assay in KISS1R-HEK293 cells (AID 1920064; active = well fitted curve in the direction sought with a large enough effect in the repeat runs; an effect the other way counts as inactive or inconclusive)
Outline: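 HEK293 cells stably expressing human KISS1R were loaded with calcium dye for 1 h at 37 C, then given compound; fluorescence (Ex/Em 480/540) was read kinetically for 3 min. Fifteen concentrations, triplicate.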

[4] = G protein-coupled receptor (GPCR) small molecule agonists, calcium flux assay: HEK293 wild type cell line counter screen (AID 1920065)
Outline: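 Wild-type HEK293 cells plated 18 h, loaded with calcium dye 1 h at 37 C, then compounds added in agonist mode (ATP as positive control). Kinetic fluorescence Ex/Em 480/540 recorded 3 min at 1 sec intervals; 15 concentrations, triplicate.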

[5] = p53 small molecule agonists, cell-based qHTS assay with rat liver microsomes (AID 1963578)
Outline: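 Quantitative HTS of the Tox21 10K library: p53RE-bla cells, rat liver microsomes plus NADPH at 0.5 mg/mL final each, 16 h at 37 C, beta-lactamase fluorescence detection.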

[6] = p53 small molecule agonists, cell-based qHTS assay with human liver microsomes: qHTS cell viability counter screen (AID 1963579); also: nearly all actives have a fitted effect of over 45% in size; also: potency is read from the fitted curve at half-maximal effect
Outline: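 Viability of p53RE-bla cells is measured as CellTiter-Glo luminescence following a 16 h, 37 C incubation with compound, liver microsomes from human donors and NADPH.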

[7] = p53 small molecule agonists, cell-based qHTS assay with rat liver microsomes: qHTS cell viability counter screen (AID 1963580); also: nearly all actives have a fitted effect of over 45% in size; also: potency is read from the fitted curve at half-maximal effect
Outline: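 p53RE-bla HCT-116 cells were exposed 16 h at 37 C to compounds with rat liver microsomes (0.5 mg/mL) and NADPH (0.5 mg/mL). Viability was measured in the same wells as ATP content by CellTiter-Glo luminescence.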

[8] = p53 small molecule agonists, cell-based qHTS assay (AID 1963582; active = well fitted activation curve with a large enough effect in the signal ratio in the repeat runs, not every such curve was filed as active; the % refers to the signal ratio; also: potency is read from the fitted curve at half-maximal effect)
Outline: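 p53RE-bla reporter cells, compounds added in DMSO after 5 h plating, incubated 16 h at 37 C. Beta-lactamase read via 2 h room-temperature LiveBLAzer B/G FRET substrate, fluorescence intensity.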

[9] = molecular target: 5-hydroxytryptamine receptor 2A (Homo sapiens) (UniProt P28223); test: 5-hydroxytryptamine receptor 2A (HTR2A) small molecule antagonists, cell-based qHTS assay (AID 1963586); also: nearly all actives have a fitted effect of over 45% in size; also: potency is read from the fitted curve at half-maximal effect
Outline: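 Antagonist-mode intracellular calcium assay: DOI (4 nM) added after 5 min compound pre-incubation at room temperature to dye-loaded HTR2A-CHO cells. Fluorescence followed for 3 min, sampled every second.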

[10] = molecular target: 5-hydroxytryptamine receptor 2A (Homo sapiens) (UniProt P28223); test: 5-hydroxytryptamine receptor 2A (HTR2A) small molecule agonists, cell-based qHTS assay (AID 1963587); also: nearly all actives have a fitted effect of over 30% in size
Outline: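 CHO cells stably expressing human HTR2A, plated 18 h, loaded with calcium dye 1 h at 37 C. Agonist mode: compounds added and intracellular calcium fluorescence recorded kinetically for 2 min at 1 sec intervals.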

[11] = molecular target: Muscarinic acetylcholine receptor M1 (Homo sapiens) (UniProt P11229); test: Cholinergic receptor muscarinic 1 (CHRM1) small molecule antagonists, cell-based qHTS assay (AID 1963588); also: nearly all actives have a fitted effect of over 40% in size
Outline: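 CHRM1-CHO calcium-flux assay, antagonist mode. Cells were seeded 18 h, dye-loaded 1 h at 37 C and given compound for 5 min at RT, then acetylcholine was added at 50nM. FDSS fluorescence was read 3 min; 15 concentrations, three runs.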

[12] = molecular target: Muscarinic acetylcholine receptor M1 (Homo sapiens) (UniProt P11229); test: Cholinergic receptor muscarinic 1 (CHRM1) small molecule agonists, cell-based qHTS assay (AID 1963589); also: nearly all actives have a fitted effect of over 35% in size
Outline: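 CHO cells stably expressing human CHRM1 were loaded with calcium dye for 1 h at 37 C, then compound was added in agonist mode. Intracellular calcium fluorescence was followed kinetically at 1 s intervals. Fifteen concentrations were tested in three independent runs.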

[13] = molecular target: Beta-2 adrenergic receptor (Homo sapiens) (UniProt P07550); test: Adrenergic beta2 receptor (ADRB2) small molecule antagonists, cell-based qHTS assay (AID 1963592); also: series mostly up to about 92 µM; nearly all actives have a fitted effect of over 50% in size
Outline: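 Cells (CHO, stable ADRB2 overexpression) incubated 18-20hr at 37C; compounds added from DMSO; agonist mix (1nM isoproterenol, 100uM IBMX, 25uM Ro-20-1724) added; 0.5hr RT; d2-cAMP and anti-cAMP-cryptate added; 1hr RT; 665/615 nm read.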

[14] = molecular target: D(2) dopamine receptor (Homo sapiens) (UniProt P14416); test: Dopamine D2 receptor (DRD2) small molecule agonists, cell-based qHTS assay (AID 1963594); also: nearly all actives have a fitted effect of over 35% in size
Outline: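 HEK293 cells stably expressing human DRD2, pre-treated with PDE inhibitor Ro20-1724 (0.1 mM final) and compound 10 min at room temperature, then stimulated with NKH477 (200nM […]) for 30 min. cAMP read by HTRF (665/620 nm).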

[15] = p53 small molecule agonists, cell-based qHTS assay with human liver microsomes (AID 1963577);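 also: p53 response element beta-lactamase reporter cells with liver microsomes plus NADPH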
Outline: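 HLM-supplemented p53RE-bla reporter assay: 16 h compound exposure at 37 C, microsomes and NADPH each 0.5 mg/mL final, read by fluorescence intensity.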

[16] = cAMP Responsive Elements (CRE) small molecule antagonists, cell-based qHTS assay (AID 1963591; active = well fitted inhibition curve with a large enough effect in the signal ratio in the repeat runs, not every such curve was filed as active; the % refers to the signal ratio; also: potency is read from the fitted curve at half-maximal effect)
Outline: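 CRE-bla HEK293T cells plated 18 h, then given compound plus NKH477 at 0.25 uM final for 3 h at 37C. Beta-lactamase reporter read with LiveBLAzer B/G FRET substrate after 2 h at room temperature.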

[17] = molecular target: D(2) dopamine receptor (Homo sapiens) (UniProt P14416); test: Dopamine D2 receptor (DRD2) small molecule antagonists, cell-based qHTS assay (AID 1963595; active = well fitted inhibition curve with a large enough effect in the signal ratio in the repeat runs, with a control signal flat; the % refers to the signal ratio)
Outline: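 Antagonist mode in DRD2-HEK293 cells: after compound addition with 0.1 mM Ro20-1724, cells received quinpirole (12 nM) and NKH477 (200 nM) for 30 min at room temperature; HTRF cAMP read after 1 h detection.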

[18] = p53 small molecule agonists, cell-based qHTS assay: qHTS cell viability counter screen (AID 1963581); also: nearly all actives have a fitted effect of over 45% in size; also: potency is read from the fitted curve at half-maximal effect
Outline: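 p53RE-bla HCT-116 cells, compounds added 5 h after plating and incubated 16 h at 37 C. Cytotoxicity measured in the same wells as intracellular ATP by CellTiter-Glo luminescence after 30 min at room temperature.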

[19] = cAMP Responsive Elements (CRE) small molecule agonists, cell-based qHTS assay (AID 1963590)
Outline: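 CRE-bla HEK 293T cells, 2,000/well in DMEM with 10% dialyzed FBS and 25 mM HEPES, pre-incubated 18 h at 37 C, then exposed to compound 3 h at 37 C. Beta-lactamase reporter read with LiveBLAzer B/G FRET substrate after 2 h at room temperature.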

[20] = molecular target: Beta-2 adrenergic receptor (Homo sapiens) (UniProt P07550); test: Adrenergic beta2 receptor (ADRB2) small molecule agonists, cell-based qHTS assay (AID 1963593);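 also: CHO cells stably overexpressing human ADRB2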
Outline: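 CHO cells stably over-expressing ADRB2 were plated overnight at 37C, then dosed with compounds plus a stimulation mix containing 100uM IBMX and 25uM Ro-20-1724 for 0.5hr at room temperature. cAMP was measured by HTRF competition, 1hr.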

Measured: Potency

Beta-2 adrenergic receptor (Homo sapiens), sequence (P07550 whole entry, looked up): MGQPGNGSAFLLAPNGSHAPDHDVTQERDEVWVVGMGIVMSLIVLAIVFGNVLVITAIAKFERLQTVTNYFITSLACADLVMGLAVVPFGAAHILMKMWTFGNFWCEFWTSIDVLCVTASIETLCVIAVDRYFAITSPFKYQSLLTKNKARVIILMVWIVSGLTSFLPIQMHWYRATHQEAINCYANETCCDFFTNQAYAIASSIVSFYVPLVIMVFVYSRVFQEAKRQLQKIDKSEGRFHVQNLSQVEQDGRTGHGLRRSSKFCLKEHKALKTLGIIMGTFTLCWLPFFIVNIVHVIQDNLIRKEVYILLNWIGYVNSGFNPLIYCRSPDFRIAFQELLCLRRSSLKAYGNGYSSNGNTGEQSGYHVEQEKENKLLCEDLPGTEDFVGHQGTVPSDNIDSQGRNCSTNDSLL
5-hydroxytryptamine receptor 2A (Homo sapiens), sequence (P28223 whole entry, looked up): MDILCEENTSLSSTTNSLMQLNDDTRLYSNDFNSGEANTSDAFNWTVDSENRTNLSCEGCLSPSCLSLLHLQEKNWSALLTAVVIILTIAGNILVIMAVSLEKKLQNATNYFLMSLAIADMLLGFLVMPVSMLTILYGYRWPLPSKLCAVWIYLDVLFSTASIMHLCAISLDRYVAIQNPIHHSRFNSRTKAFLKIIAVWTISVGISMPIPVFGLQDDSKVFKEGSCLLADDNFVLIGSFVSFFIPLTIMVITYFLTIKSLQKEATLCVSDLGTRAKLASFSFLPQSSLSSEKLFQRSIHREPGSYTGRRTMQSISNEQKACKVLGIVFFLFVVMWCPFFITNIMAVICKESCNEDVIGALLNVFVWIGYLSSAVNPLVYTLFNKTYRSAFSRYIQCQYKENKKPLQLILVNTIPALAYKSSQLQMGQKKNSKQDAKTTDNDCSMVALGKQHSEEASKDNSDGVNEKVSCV
Gonadotropin-releasing hormone receptor (Homo sapiens), sequence (P30968 whole entry, looked up): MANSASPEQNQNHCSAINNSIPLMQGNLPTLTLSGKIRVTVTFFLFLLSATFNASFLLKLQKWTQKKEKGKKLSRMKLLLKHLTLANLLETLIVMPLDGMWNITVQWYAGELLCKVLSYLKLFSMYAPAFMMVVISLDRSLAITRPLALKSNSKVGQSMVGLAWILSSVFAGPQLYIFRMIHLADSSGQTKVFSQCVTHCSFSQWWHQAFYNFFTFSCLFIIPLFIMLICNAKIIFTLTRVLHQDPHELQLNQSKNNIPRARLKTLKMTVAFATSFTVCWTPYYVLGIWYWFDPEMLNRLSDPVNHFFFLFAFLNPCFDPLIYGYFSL
Muscarinic acetylcholine receptor M1 (Homo sapiens), sequence (P11229 whole entry, looked up): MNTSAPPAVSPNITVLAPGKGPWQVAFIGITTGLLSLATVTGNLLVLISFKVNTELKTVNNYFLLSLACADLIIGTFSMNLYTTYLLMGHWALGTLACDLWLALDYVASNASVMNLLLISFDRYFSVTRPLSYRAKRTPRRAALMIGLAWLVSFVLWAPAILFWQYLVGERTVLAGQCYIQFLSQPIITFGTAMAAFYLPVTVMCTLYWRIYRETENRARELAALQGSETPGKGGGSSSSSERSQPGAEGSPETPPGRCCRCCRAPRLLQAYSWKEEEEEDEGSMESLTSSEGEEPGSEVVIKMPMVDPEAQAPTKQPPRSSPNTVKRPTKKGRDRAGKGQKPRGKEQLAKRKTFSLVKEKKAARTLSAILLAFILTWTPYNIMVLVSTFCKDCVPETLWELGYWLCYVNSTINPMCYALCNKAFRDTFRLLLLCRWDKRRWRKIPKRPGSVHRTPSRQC
KiSS-1 receptor (Homo sapiens), sequence (Q969F8 whole entry, looked up): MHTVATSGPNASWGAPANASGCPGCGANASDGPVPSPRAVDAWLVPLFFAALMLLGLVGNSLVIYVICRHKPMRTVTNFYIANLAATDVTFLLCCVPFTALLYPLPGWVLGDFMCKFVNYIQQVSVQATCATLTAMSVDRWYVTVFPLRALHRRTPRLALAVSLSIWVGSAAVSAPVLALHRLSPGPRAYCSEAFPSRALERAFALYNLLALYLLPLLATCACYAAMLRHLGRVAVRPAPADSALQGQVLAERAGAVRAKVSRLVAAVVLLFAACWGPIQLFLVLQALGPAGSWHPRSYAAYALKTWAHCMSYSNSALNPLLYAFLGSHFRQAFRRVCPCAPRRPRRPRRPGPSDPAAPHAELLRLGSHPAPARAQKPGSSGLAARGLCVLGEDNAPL
D(2) dopamine receptor (Homo sapiens), sequence (P14416 whole entry, looked up): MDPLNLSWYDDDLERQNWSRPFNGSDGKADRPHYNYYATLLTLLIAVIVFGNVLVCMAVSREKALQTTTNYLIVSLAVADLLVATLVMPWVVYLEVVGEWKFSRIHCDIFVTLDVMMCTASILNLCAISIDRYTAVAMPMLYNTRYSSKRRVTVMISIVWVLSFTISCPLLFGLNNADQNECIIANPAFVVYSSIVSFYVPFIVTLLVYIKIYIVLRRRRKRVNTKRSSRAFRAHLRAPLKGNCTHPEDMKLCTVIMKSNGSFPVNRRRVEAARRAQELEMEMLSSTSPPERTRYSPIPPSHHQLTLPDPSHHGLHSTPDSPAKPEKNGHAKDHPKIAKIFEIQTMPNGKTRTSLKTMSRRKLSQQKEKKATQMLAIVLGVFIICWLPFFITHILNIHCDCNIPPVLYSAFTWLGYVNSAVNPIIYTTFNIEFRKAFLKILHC

O=C(O)Cc1cc(I)c(Oc2ccc(O)c(I)c2)c(I)c1
active: [8] 11.5 µM
not listed: [15] | [16] | [17] | [18] | [19] | [20]
inactive: all other assays above

O=S(c1cc(Cl)cc(Cl)c1O)c1cc(Cl)cc(Cl)c1O
active: [1] 23.7 µM | [8] 17.8 µM
not listed: [5] | [9] | [14] | [18] | [19] | [20]
inactive: all other assays above

CCc1cc(SCc2sc(-c3ccc(C(F)(F)F)cc3)nc2CN2CCN(c3ccc(OC)cc3)CC2)ccc1OCC(=O)O
active: [1] 54.5 µM | [6] 36.3 µM | [7] 32.4 µM | [18] 12.9 µM
inactive: [2] | [3] | [4] | [15] | [12] | [14]

O=c1[nH]nc(-c2ccc([N+](=O)[O-])o2)o1
not listed: [11] | [15] | [16] | [19] | [20]
inactive: all other assays above

ClC(Cl)(Cl)c1ccc(C(Cl)(Cl)Cl)cc1
not listed: [15] | [20]
inactive: all other assays above

c1ccc(B(c2ccccc2)c2ccccc2)cc1
active: [16] 28.5 µM
not listed: [12] | [14] | [15] | [20]
inactive: all other assays above

CN(C)Cc1cc(C(C)(C)C)c(O)c(C(C)(C)C)c1
active: [9] 3.75 µM
not listed: [13] | [15] | [20]
inactive: all other assays above

CCN(Cc1cccc(S(=O)(=O)O)c1)c1ccc(C(=C2C=CC(=[N+](CC)Cc3cccc(S(=O)(=O)[O-])c3)C=C2)c2ccccc2)cc1
not listed: [12] | [15] | [16] | [17] | [19] | [20]
inactive: all other assays above

CC(C)NCC(O)COc1ccc(CCOCC2CC2)cc1 (configuration not stated)
not listed: [9] | [13] | [14] | [15] | [16] | [20]
inactive: all other assays above

CC(=O)CCc1ccc(OC(C)=O)cc1
not listed: [15] | [18] | [20]
inactive: all other assays above

COc1cc(/C=C/c2ccccc2)oc(=O)c1
not listed: [8] | [9] | [15] | [16] | [19] | [20]
inactive: all other assays above

CS(=O)(=O)Nc1ccc([N+](=O)[O-])cc1Oc1ccccc1
not listed: [5] | [9] | [10] | [11] | [12] | [16] | [17]
inactive: all other assays above

CCNc1nc(NC(C)CC)nc(OC)n1 (configuration not stated)
not listed: [5] | [6] | [13] | [16] | [17]
inactive: all other assays above

CC1(C)CCC[C@]2(C)[C@H]3CC(=O)O[C@]3(C)CC[C@@H]12
not listed: [10] | [11] | [15] | [16] | [17] | [19] | [20]
inactive: all other assays above

CCCc1ccccc1O
not listed: [5] | [10] | [17]
inactive: all other assays above

CCO/C=C1\N=C(c2ccccc2)OC1=O
not listed: [5] | [12] | [19] | [20]
inactive: all other assays above
